# According to the supplement of paper PMC4466140:
# B1: unnamed (peptide)
# chain: RPPRPPPKPLHLRTE
# B2: unnamed (peptide)
# chain: YHSRRHPLALGFKYV
# Experiments:
# Test in all cases: SPOT peptide array binding signal intensity (averaged, normalized) (arbitrary units (background-subtracted, floor 0; scale differs between SH3 domains)); higher = stronger binding of the SH3 domain to the peptide
# SpBzz1-D2 = molecular target: SpBzz1-D2
# Experimental: (§1)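 GST-tagged SH3 domains from S. cerevisiae (Sc), A. gossypii (Ag), C. albicans (Ca) and S. pombe (Sp) were incubated at 10 ug/ml overnight at 4 C on cellulose SPOT membranes carrying 292 synthetic 15-mer peptides mined from the S. cerevisiae proteome (cysteines replaced by serines). Binding was detected with anti-GST antibody, HRP secondary and chemiluminescence, quantified with Genespotter, and reported as normalized spot intensities averaged over biological replicates.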
# SpCyk3 = molecular target: SpCyk3
# Experimental: as §1
# SpHof1 = molecular target: SpHof1
# Experimental: as §1
# SpHof1-2 = molecular target: SpHof1-2
# Experimental: as §1
# SpHof1-3 = molecular target: SpHof1-3
# Experimental: as §1
# SpHse1 = molecular target: SpHse1
# Experimental: as §1
# SpLsb1 = molecular target: SpLsb1
# Experimental: as §1
# SpLsb4 = molecular target: SpLsb4
# Experimental: as §1
# SpMyo1 = molecular target: SpMyo1
# Experimental: as §1
# SpNbp2 = molecular target: SpNbp2
# Experimental: as §1
# SpPex13 = molecular target: SpPex13
# Experimental: as §1
# SpRvs167 = molecular target: SpRvs167
# Experimental: as §1
# SpSla1-D1-D2 = molecular target: SpSla1-D1-D2
# Experimental: as §1
# SpSla1-D3 = molecular target: SpSla1-D3
# Experimental: as §1
# AgAbp1 = molecular target: AgAbp1
# Experimental: as §1
# AgBbc1 = molecular target: AgBbc1
# Experimental: as §1
# AgBem1-D1 = molecular target: AgBem1-D1
# Experimental: as §1
# AgBzz1-D1 = molecular target: AgBzz1-D1
# Experimental: as §1
# AgBzz1-D2 = molecular target: AgBzz1-D2
# Experimental: as §1
# AgCyk3 = molecular target: AgCyk3
# Experimental: as §1
# AgFus1 = molecular target: AgFus1
# Experimental: as §1
# AgHof1 = molecular target: AgHof1
# Experimental: as §1
# AgHse1 = molecular target: AgHse1
# Experimental: as §1
# AgLsb1 = molecular target: AgLsb1
# Experimental: as §1
# AgLsb4 = molecular target: AgLsb4
# Experimental: as §1
# AgMyo5 = molecular target: AgMyo5
# Experimental: as §1
# AgNbp2 = molecular target: AgNbp2
# Experimental: as §1
# AgRvs167 = molecular target: AgRvs167
# Experimental: as §1
# AgSho1 = molecular target: AgSho1
# Experimental: as §1
# AgSla1-D1-D2 = molecular target: AgSla1-D1-D2
# Experimental: as §1
# AgSla1-D3 = molecular target: AgSla1-D3
# Experimental: as §1
# CaAbp1-D1 = molecular target: CaAbp1-D1
# Experimental: as §1
# CaAbp1-D2 = molecular target: CaAbp1-D2
# Experimental: as §1
# CaBbc1 = molecular target: CaBbc1
# Experimental: as §1
# CaBem1-D1 = molecular target: CaBem1-D1
# Experimental: as §1
# CaBzz1-D1 = molecular target: CaBzz1-D1
# Experimental: as §1
# CaBzz1-D2 = molecular target: CaBzz1-D2
# Experimental: as §1
# CaCyk3 = molecular target: CaCyk3
# Experimental: as §1
# CaFus1 = molecular target: CaFus1
# Experimental: as §1
# CaHof1 = molecular target: CaHof1
# Experimental: as §1
# CaHse1 = molecular target: CaHse1
# Experimental: as §1
# CaLsb1 = molecular target: CaLsb1
# Experimental: as §1
# CaLsb4 = molecular target: CaLsb4
# Experimental: as §1
# CaMyo5 = molecular target: CaMyo5
# Experimental: as §1
# CaNbp2 = molecular target: CaNbp2
# Experimental: as §1
# CaRvs167 = molecular target: CaRvs167
# Experimental: as §1
# CaRvs167-3 = molecular target: CaRvs167-3
# Experimental: as §1
# CaSho1 = molecular target: CaSho1
# Experimental: as §1
# CaSla1-D1-D2 = molecular target: CaSla1-D1-D2
# Experimental: as §1
# CaSla1-D3 = molecular target: CaSla1-D3
# Experimental: as §1
# ScAbp1 = molecular target: ScAbp1
# Experimental: as §1
# ScBbc1 = molecular target: ScBbc1
# Experimental: as §1
# ScBem1-D1 = molecular target: ScBem1-D1
# Experimental: as §1
# ScBzz1-D1 = molecular target: ScBzz1-D1
# Experimental: as §1
# ScBzz1-D2 = molecular target: ScBzz1-D2
# Experimental: as §1
# ScCyk3 = molecular target: ScCyk3
# Experimental: as §1
# ScFus1 = molecular target: ScFus1
# Experimental: as §1
# ScHof1 = molecular target: ScHof1
# Experimental: as §1
# ScHse1 = molecular target: ScHse1
# Experimental: as §1
# ScLsb1 = molecular target: ScLsb1
# Experimental: as §1
# ScLsb2 = molecular target: ScLsb2
# Experimental: as §1
# ScLsb3 = molecular target: ScLsb3
# Experimental: as §1
# ScLsb4 = molecular target: ScLsb4
# Experimental: as §1
# ScMyo3 = molecular target: ScMyo3
# Experimental: as §1
# ScMyo5 = molecular target: ScMyo5
# Experimental: as §1
# ScNbp2 = molecular target: ScNbp2
# Experimental: as §1
# ScPex13 = molecular target: ScPex13
# Experimental: as §1
# ScRvs167 = molecular target: ScRvs167
# Experimental: as §1
# ScSho1 = molecular target: ScSho1
# Experimental: as §1
# ScSla1-D1-D2 = molecular target: ScSla1-D1-D2
# Experimental: as §1
# ScSla1-D3 = molecular target: ScSla1-D3
# Experimental: as §1
# SpAbp1-D1 = molecular target: SpAbp1-D1
# Experimental: as §1
# SpBbc1 = molecular target: SpBbc1
# Experimental: as §1
# SpBzz1-D1 = molecular target: SpBzz1-D1
# Experimental: as §1
binder,measurement,setting,value
B1,SPOT peptide array binding signal intensity,SpBzz1-D2,43
same,SPOT peptide array binding signal intensity,SpCyk3,≤ 0
same,SPOT peptide array binding signal intensity,SpHof1,65
same,SPOT peptide array binding signal intensity,SpHof1-2,15.5
same,SPOT peptide array binding signal intensity,SpHof1-3,237
same,SPOT peptide array binding signal intensity,SpHse1,216
same,SPOT peptide array binding signal intensity,SpLsb1,582
same,SPOT peptide array binding signal intensity,SpLsb4,1950
same,SPOT peptide array binding signal intensity,SpMyo1,318
same,SPOT peptide array binding signal intensity,SpNbp2,22
same,SPOT peptide array binding signal intensity,SpPex13,17
same,SPOT peptide array binding signal intensity,SpRvs167,865
same,SPOT peptide array binding signal intensity,SpSla1-D1-D2,13.5
same,SPOT peptide array binding signal intensity,SpSla1-D3,4
B2,SPOT peptide array binding signal intensity,AgAbp1,25.5
same,SPOT peptide array binding signal intensity,AgBbc1,12
same,SPOT peptide array binding signal intensity,AgBem1-D1,86
same,SPOT peptide array binding signal intensity,AgBzz1-D1,≤ 0
same,SPOT peptide array binding signal intensity,AgBzz1-D2,≤ 0
same,SPOT peptide array binding signal intensity,AgCyk3,4
same,SPOT peptide array binding signal intensity,AgFus1,566
same,SPOT peptide array binding signal intensity,AgHof1,19
same,SPOT peptide array binding signal intensity,AgHse1,187
same,SPOT peptide array binding signal intensity,AgLsb1,2
same,SPOT peptide array binding signal intensity,AgLsb4,2
same,SPOT peptide array binding signal intensity,AgMyo5,3.25
same,SPOT peptide array binding signal intensity,AgNbp2,41.5
same,SPOT peptide array binding signal intensity,AgRvs167,7.67
same,SPOT peptide array binding signal intensity,AgSho1,26
same,SPOT peptide array binding signal intensity,AgSla1-D1-D2,26
same,SPOT peptide array binding signal intensity,AgSla1-D3,17
same,SPOT peptide array binding signal intensity,CaAbp1-D1,156
same,SPOT peptide array binding signal intensity,CaAbp1-D2,81.5
same,SPOT peptide array binding signal intensity,CaBbc1,6.75
same,SPOT peptide array binding signal intensity,CaBem1-D1,121
same,SPOT peptide array binding signal intensity,CaBzz1-D1,64
same,SPOT peptide array binding signal intensity,CaBzz1-D2,22
same,SPOT peptide array binding signal intensity,CaCyk3,4
same,SPOT peptide array binding signal intensity,CaFus1,630
same,SPOT peptide array binding signal intensity,CaHof1,4.5
same,SPOT peptide array binding signal intensity,CaHse1,38.5
same,SPOT peptide array binding signal intensity,CaLsb1,1.75
same,SPOT peptide array binding signal intensity,CaLsb4,≤ 0
same,SPOT peptide array binding signal intensity,CaMyo5,38.5
same,SPOT peptide array binding signal intensity,CaNbp2,204
same,SPOT peptide array binding signal intensity,CaRvs167,44
same,SPOT peptide array binding signal intensity,CaRvs167-3,103
same,SPOT peptide array binding signal intensity,CaSho1,153
same,SPOT peptide array binding signal intensity,CaSla1-D1-D2,124
same,SPOT peptide array binding signal intensity,CaSla1-D3,23.5
same,SPOT peptide array binding signal intensity,ScAbp1,54
same,SPOT peptide array binding signal intensity,ScBbc1,2.75
same,SPOT peptide array binding signal intensity,ScBem1-D1,58
same,SPOT peptide array binding signal intensity,ScBzz1-D1,1.5
same,SPOT peptide array binding signal intensity,ScBzz1-D2,40.5
same,SPOT peptide array binding signal intensity,ScCyk3,13.5
same,SPOT peptide array binding signal intensity,ScFus1,368
same,SPOT peptide array binding signal intensity,ScHof1,16.5
same,SPOT peptide array binding signal intensity,ScHse1,480
same,SPOT peptide array binding signal intensity,ScLsb1,1.5
same,SPOT peptide array binding signal intensity,ScLsb2,6.5
same,SPOT peptide array binding signal intensity,ScLsb3,≤ 0
same,SPOT peptide array binding signal intensity,ScLsb4,12
same,SPOT peptide array binding signal intensity,ScMyo3,18.8
same,SPOT peptide array binding signal intensity,ScMyo5,24.2
same,SPOT peptide array binding signal intensity,ScNbp2,102
same,SPOT peptide array binding signal intensity,ScPex13,10.5
same,SPOT peptide array binding signal intensity,ScRvs167,31.2
same,SPOT peptide array binding signal intensity,ScSho1,592
same,SPOT peptide array binding signal intensity,ScSla1-D1-D2,65
same,SPOT peptide array binding signal intensity,ScSla1-D3,4.75
same,SPOT peptide array binding signal intensity,SpAbp1-D1,130
same,SPOT peptide array binding signal intensity,SpBbc1,8.75
same,SPOT peptide array binding signal intensity,SpBzz1-D1,122
same,SPOT peptide array binding signal intensity,SpBzz1-D2,2
same,SPOT peptide array binding signal intensity,SpCyk3,3
same,SPOT peptide array binding signal intensity,SpHof1,42.8
same,SPOT peptide array binding signal intensity,SpHof1-2,10.8
same,SPOT peptide array binding signal intensity,SpHof1-3,386
same,SPOT peptide array binding signal intensity,SpHse1,274
same,SPOT peptide array binding signal intensity,SpLsb1,50.5
same,SPOT peptide array binding signal intensity,SpLsb4,≤ 0
same,SPOT peptide array binding signal intensity,SpMyo1,14.5
same,SPOT peptide array binding signal intensity,SpNbp2,53
same,SPOT peptide array binding signal intensity,SpPex13,52
same,SPOT peptide array binding signal intensity,SpRvs167,66.2
same,SPOT peptide array binding signal intensity,SpSla1-D1-D2,1
same,SPOT peptide array binding signal intensity,SpSla1-D3,23.5
